# Experimental data as given in PubChem BioAssay (Tox21).
# Results filed as inconclusive are left out. Entries that show only a call come without a potency. The source made the active and inactive calls. Calls come from the whole dose curve; as a rule, active = well fitted cell-killing curve with a large enough effect in the repeat runs; inconclusive = weak or mixed curves, or effect the other way; inactive = flat fitted curve, though single readings scatter.
# Assay: cAMP Responsive Elements (CRE) small molecule agonists, cell-based qHTS assay: qHTS cell viability counter screen (AID 2060914); note: nearly all actives have a fitted effect of over 50% in size
# Conditions: CRE-bla HEK293T viability, CellTiter-Glo luminescence, 5 h; series mostly up to 92.4 µM
# Method in brief: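 CRE-bla HEK293T cells in 10% dialyzed FBS medium were exposed to compounds for 3 h at 37C after 18 h plating. CellTiter-Glo was then added in the same wells, and luminescence was read after 30 min at room temperature.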
# Potency is the fitted concentration of half-maximal effect.
SMILES,Potency,"activity change, negative = cytotoxicity"
CCCCCCCCCC[N+](C)(CCCCCCCCCC)CCC[Si](OC)(OC)OC,24.3 µM (active),
CCCCCc1cccc(=O)o1,inactive,
CCCCOC(O)CC (stereo not given),inactive,
C[C@]12CCC(=O)C=C1CC[C@@H]1[C@@H]2[C@@H](O)C[C@@]2(C)[C@H]1CC[C@]2(O)C(=O)CO,inactive,
CCCCCCCCCCCC(=O)OCC(O)CO (stereo not given),inactive,
CC(C)N(C)C,inactive,
C1CCC(SSC2CCCCC2)CC1,inactive,
CCCCCCCCOC(C)=O,inactive,
OCCC(O)CO (stereo not given),inactive,
O=C(O)c1ccc(OCCN2CCCCC2)cc1,inactive,
CN(CCOc1ccc(NS(C)(=O)=O)cc1)CCc1ccc(NS(C)(=O)=O)cc1,inactive,
O=S(O)(O)=S,,9.38% [at 8.39 µM] (inactive)
CCc1ccc(O)cc1,inactive,
c1ccc2scnc2c1,inactive,
COCC(=O)O,inactive,
CC(C)(C)CC(C)(C)c1ccc(OCCO)cc1,inactive,
CCCCCCCCCCCCCCC,inactive,
CCOC(=O)Oc1ccc(CCNC(=O)[C@H](CCSC)NC(C)=O)cc1OC(=O)OCC,inactive,
Cc1c[nH]c2ccccc12,inactive,
CCCCCCOC(=O)CCCCC(=O)OCCCCCC,inactive,

SMILES,Potency,"activity change, negative = cytotoxicity"
Oc1ccc2c(c1)OC[C@@H](N1CCC(O)(c3ccc(F)cc3)CC1)[C@H]2O,inactive,
CC(C)(C)c1csc(-c2cc3cc(OCc4ccccc4CC(=O)O)ccc3o2)n1,inactive,
O=C1CCN(c2ccccc2)N1,inactive,
COc1ccc(C(=O)c2ccc(C)cc2)c(O)c1,inactive,
O=S1(=O)N=C(O)c2ccccc21,inactive,
CCN1CCOCC1,inactive,
Cc1ccccc1S,inactive,
C=C(CC(=O)O)C(=O)O,inactive,
CC(=O)O[C@@H]1C(=O)O[C@@H]2[C@H]1OC(=O)[C@@H]2OC(C)=O,inactive,
CC(CC(C#N)(c1ccccc1)C(C)C)N(C)C (stereo not given),inactive,
CN(C)CCCO[C@@H]1[C@H]2OC(C)(C)O[C@H]2O[C@@H]1C(O)CO (stereo not given in full),inactive,
CCN(CC)C(=O)c1cc(S(=O)(=O)Cc2ccccc2)c(N2CCC(c3ccccc3)CC2)cc1N(CC)CCN(C)C,inactive,
COc1c(N2C[C@@H]3CCCN[C@@H]3C2)c(F)cc2c(=O)c(C(=O)O)cn(C3CC3)c12,inactive,
COC(=O)c1cc(Cl)ccc1[N+](=O)[O-],inactive,
CC/C(=C(\c1ccccc1)c1ccc(OCCN(C)C)cc1)c1ccccc1,inactive,
O=C1Nc2ccccc2C1=O,inactive,
CCCCCCCCCCCCCCC(=O)O,inactive,
C1CNCCN1,inactive,
O=S(=O)(O)CCS,inactive,
CCCC(=O)OC[C@@H](OC(=O)CCC)[C@@H](OC(=O)CCC)[C@H](Cn1c2nc(=O)[nH]c(=O)c-2nc2cc(C)c(C)cc21)OC(=O)CCC,inactive,
